Cycloheximide cs = counter-screen hit for Shiga toxin inhibitors, cycloheximide; cell reporter, cycloheximide protein synthesis inhibition counterscreen; 300,000 tested, 12% active; max response, %; in the data active = max response mostly above about 13%, no sharp cut-off; inactive = mostly below about 14%; also: read at 38.3 µM for the half of the compounds with a filed dose; 0% is about no effect
Tb PYK inh = inhibitors of Trypanosoma brucei pyruvate kinase; Q57TT1; TbPYK enzyme, Kinase-Glo Plus ATP luminescence, 45 min; Potency, µM (doses to about 76.8 µM), for the others: at the highest dose activity, negative = inhibition, actives largely listed as inhibitors; 410,000 tested, 0.12% active; also: potency is read from the fitted curve at half-maximal effect; % is scaled to controls: 0 for no effect and ±100 for the full control effect; nearly all actives have a fitted effect of over 50% in size
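Glycolytic pyruvate kinase of T. brucei was incubated with substrate, test compound and 130 uM ADP for 45 minutes at room temperature. Luminescent Kinase-Glo Plus signal was measured after 10 minutes.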
Shiga toxin inh = blocks Shiga toxin action in Vero cells. Vero cells, Shiga toxin protein synthesis inhibition reporter. inhibition, % at 38.7 µM. 290,000 tested, 9.2% active; in the data active = inhibition mostly above about 28%, no sharp cut-off; inactive = mostly below about 43%; also: 0% is about no effect
LmPK inhibitor = LmPK (Leishmania mexicana) enzyme inhibition; Q27686; purified LmPK, Kinase-Glo ATP luminescence, 1 h; Potency, µM (top dose mostly 57.5 µM), without a hit: top-dose activity change, negative = inhibition, usual class: inhibitors; 290,000 tested, 0.37% active; AID 1721; also: potency is read from the fitted curve at half-maximal effect; % is scaled to controls: 0 for no effect and ±100 for the full control effect
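Kinase-Glo luminescence read after 1 h RT reaction of 0.1 nM LmPK with 0.5 mM PEP and 0.1 mM ADP. Activity scaled between uninhibited and enzyme-free controls.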
Giardia FBPA inh = Giardia lamblia aldolase inhibition | Potency, µM (titrated, usually from 59.6 µM), inactives show top-dose activity, negative = inhibition, most hits filed as inhibitors | A8B2U2 | purified Giardia FBPA | 290,000 tested, 0.71% active; also: potency is read from the fitted curve at half-maximal effect; % is scaled to controls: 0 for no effect and ±100 for the full control effect; nearly all actives have a fitted effect of over 55% in size
Target sequence (A8B2U2 whole entry, looked up): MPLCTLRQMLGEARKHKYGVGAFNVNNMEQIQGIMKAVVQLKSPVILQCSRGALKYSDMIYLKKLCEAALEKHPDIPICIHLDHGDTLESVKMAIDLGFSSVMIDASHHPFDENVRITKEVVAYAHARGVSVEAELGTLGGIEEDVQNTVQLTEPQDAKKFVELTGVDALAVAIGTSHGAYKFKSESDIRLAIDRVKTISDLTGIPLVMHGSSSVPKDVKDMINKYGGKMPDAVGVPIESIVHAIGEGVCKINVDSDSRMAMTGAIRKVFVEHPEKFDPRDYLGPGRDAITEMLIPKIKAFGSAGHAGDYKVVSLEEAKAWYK
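40 nM FBPA preincubated 10 min at RT with compound (up to 57.5 uM final), then substrate plus GAPDH/TPI/NAD/arsenate coupling and diaphorase/resazurin added. Fluorescence read after 20 min at RT, 525/598 nm.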
RE007 growth inh = less growth of the S. pombe RE007 Vpr strain; S. pombe RE007 Vpr strain, BacTiter-Glo ATP luminescence, 24 h; Potency, µM (doses to about 92.2 µM), inactives show at the highest dose activity change, negative = less growth, usual class: inhibitors; 360,000 tested, 0.21% active; AID 651644; active = well fitted falling curve with a large enough effect; inconclusive = small, poorly fitted or top-dose-only effect; inactive = no such curve, though single readings can be large or run the other way; also: potency is read from the fitted curve at half-maximal effect; % is scaled to controls: 0 for no effect and ±100 for the full control effect; nearly all actives have a fitted effect of over 50% in size
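Fission yeast strain RE007, carrying one chromosomally integrated HIV-1 vpr copy, was seeded at OD 0.01 in PMG+AL medium with 23 nL pinned compound. After 24 h at 30 °C and 99% humidity, viability was read by BacTiter-Glo luminescence.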
An asterisk follows results filed as active; i = inactive; ? = inconclusive; · = no result given; + = active, no number; [ ] = another dose, or the depositor's remark. The sample as a whole holds a higher share of hits than the screen did. Unless noted, calls follow the shape of the dose curve; as a rule, active = well fitted curve in the direction sought with a large enough effect; inconclusive = small, poorly fitted or top-dose-only effect, or another doubt; inactive = no such curve, though single readings can be large; an effect the other way counts as inactive or inconclusive.

SMILES | Cycloheximide cs | Tb PYK inh | Shiga toxin inh | LmPK inhibitor | Giardia FBPA inh | RE007 growth inh
COC(=O)/C(=C1/Oc2cc3c(cc2S1)OCO3)C(F)(F)F | 1 | 3% | 0 | 1% | 4% | 1%
COc1ccccc1CNC(=O)CSc1ccccc1 | 19* | -6% | 50* | 1% | -8% | -14%
Cc1cc(C)n(C(=O)c2ccc(C)o2)n1 | 4 | -4% | -8 | 1% | 0% | -24%
O=C(NCCOc1ccccc1Cl)C(=O)NCCOc1ccccc1Cl | -4 | -1% | -4 | 4% | 3% | -1%
C=CCN1C(=O)S/C(=C\c2ccc(N3CCOCC3)cc2C)C1=O | 35* | 0% | 58 | 13% | -1% | 7%
Cc1cccc(CC2CC(=O)N(c3nc4ccccc4s3)C2=O)c1 (stereo unspecified) | -1 | 2% | -7 | 3% | 0% | 137%
CCc1ccc(NC(=O)c2cc(CC(C)C)on2)cc1 | 33* | -1% | 39* | 0% | 0% | -5%
O=C(O)C1CC[C@@](C(=O)O)(c2ccccc2)c2ccccc21 (stereo partly specified) | · | · | · | · | 0% | ·
Cc1c(NC(=O)c2cn3ccccc3n2)cccc1-n1cnnn1 | 15* | 0% | 33 | 3% | -4% | 4%
CCCCCC(=O)c1c(O)cc(OC)c(Cl)c1O | 26* | · | 93* | · | -4% | ·
COc1ccc2cc(C(N)=O)c(=Nc3ccc(C)cc3)oc2c1 | 10 | 0% | 4 | 10% | 1% | 9%
CC(C)(C)SCCNC(=O)/C=C/c1ccc(F)cc1 | 51* | 2% | 115* | -1% | -6% | 28%
COc1ccc(C)cc1NC(=O)C(=O)NCC(c1cccnc1)N1CCN(c2ccccc2F)CC1 (stereo unspecified) | · | -7% | · | · | · | ·
COc1ccc(-n2c(SC3CCOC3=O)nc3ccccc3c2=O)cc1OC (stereo unspecified) | 38* | -6% | -3 | 0% | 8% | -5%
CCOc1cc(OCC)cc(C(=O)N2CCC[C@H]2C(=O)N2CCC[C@H]2C(=O)N[C@@H](C)c2ccccc2)c1 | · | -1% | · | · | · | 2%
CC(=O)c1cccc(NC(=O)N2CCCC2C(=O)Nc2ccc3c(c2)OCCO3)c1 (stereo unspecified) | 14* | -1% | 87* | -9% | -10% | 7%
COc1ccc2nc3cccc(OC)c3nc2c1 | 44* | -10% | 63* | -7% | 1.4µM* | ?
Cc1cccc(-c2noc(-c3ccno3)n2)c1 | 40* | 6% | 91* | -5% | 0% | ?
CCOc1ccc(C2C(C(=O)c3ccco3)=C(O)C(=O)N2CCCn2ccnc2)cc1 (stereo unspecified) | 33* | -6% | + | -3% | -21% | -1%
COc1ccccc1-n1cnc2cc(NCc3ccccn3)ccc21 | 38* | -10% | 113* | -4% | -12% | -3%
Cc1nn(-c2ccccc2)c2sc(C(=O)N3CCCCC3)cc12 | 48* | 7% | 114* | 0% | 7% | -9%
Cc1cccc(C(=O)NC2C(=O)NNC2c2ccc(Cl)cc2)c1 (stereo unspecified) | -5 | -16% | -35 | 0%[11.5 µM] | ? | -16%
O=C(O)CCC(=O)NNC(=O)c1cccc(Cl)c1 | 9 | 4% | -8 | -4% | 6% | 14%
COc1ccc(-n2c(COc3ccc4ccccc4c3)nnc2SCC(=O)NCc2ccco2)cc1 | 31 | -6% | 58 | 2% | -14% | -7%
Cc1nc2ccc(-c3nc4ccccc4o3)cc2[nH]1 | 52* | -3% | 68* | -15% | 4% | -12%
SMILES | Cycloheximide cs | Tb PYK inh | Shiga toxin inh | LmPK inhibitor | Giardia FBPA inh | RE007 growth inh
CN(C)c1ccc(N=Nc2ccccc2C(=O)OCC(=O)NCC2CCCCC2)cc1 | 69* | -5% | 72* | -1% | -3% | 8%
Cn1nc(C(F)(F)F)c(/C=N/OC(=O)c2ccccc2)c1Cl | 9 | -2% | -16 | -6% | 4% | -7%
C=CCn1c(C)csc1=Nc1ccc(C(=O)O)cc1 | 12 | -3% | 43 | -1% | -25% | 3%
CC(=O)c1cccc(NC(=O)CSc2nnc(C(C)N(C)C)n2Cc2ccccc2)c1 (stereo unspecified) | -3 | -10% | -22 | -2% | -1% | -3%
O=C1C2CC=C(Cl)CC2C(=O)N1CCc1c[nH]c2ccccc12 (stereo unspecified) | 22* | -11% | 47* | 5% | -1% | 4%
Cc1ccccc1NC(=O)CN1CCN(C(=O)c2ccco2)CC1 | 1 | -6% | -10 | -4% | · | 8%
CN1C(=O)C(=Cc2coc3ccccc3c2=O)C(=O)N(C)C1=O | 20* | ? | 23 | 0% | -2% | -29%
COc1cccc(CCc2nnc(CCC(=O)NCCC3CCCCO3)o2)c1 (stereo unspecified) | 18* | 2% | 14 | 1% | 3% | 10%
COc1ccc(-c2cc(C(=O)OCc3ccccn3)c3ccccc3n2)cc1 | 27* | -4% | 10 | -4% | · | -20%
COc1ccc(C(NC(=O)/C=C/c2ccco2)c2ccc(OC)cc2)cc1 | 7 | -17% | 1 | 1% | -4% | 9%
Cn1c(CN2CCCC2)nc2cc(NC(=O)COc3ccccc3)ccc21 | -4 | 2% | 42 | 0% | 0% | 7%
Cc1ccccc1C(=O)Nc1ccc(N2CCN(C)CC2)nc1 | 22* | 3% | 52 | -12% | -7% | -8%
CC/C(=C\C(=O)c1cccnc1)Nc1ccc(C)c(C)c1 | 17* | -6% | 52* | 5% | 10% | 7%
CSc1ccc(CC(=O)N2CCC(n3nccc3NC(=O)C3CC3)CC2)cc1 | 45* | -7% | 75* | 1% | ? | 5%
Cc1ccc(OCC(=O)NCC2(N3CCOCC3)CCCCC2)cc1C | · | 3% | · | · | · | ·
O=C(NC(=S)NCCC1=CCCCC1)c1cncc(Br)c1 | 18* | -6% | + | 2% | 5% | 15%
COc1cccc(NC(=O)C(C)(C)C)c1 | · | -3% | · | · | · | -5%
CCn1c2ccc(Cl)cc2c2nc3ccccc3nc21 | -3 | -9% | -13 | 1% | -8% | -11%
Cc1cc(F)cc(-c2cc(C(=O)NCc3ccccn3)[nH]n2)c1 | · | 0% | · | · | · | -6%
N/C(=N\OC(=O)c1cccc2ccccc12)c1cccc([N+](=O)[O-])c1 | 10 | -1% | 17 | 2% | -6% | -7%
O=C(NCc1ccccc1)C(c1cccnc1)N(C(=O)c1csnn1)c1ccccc1 (stereo unspecified) | -3 | -10% | -5 | 5% | 5% | 2%
Cc1ccc(NC(=O)C2CCCN2S(=O)(=O)c2cccc3cccnc23)cc1C (stereo unspecified) | · | -10% | · | · | · | ·
COc1ccc(NC(=S)N(CCN2CCOCC2)Cc2cc3cc4c(cc3[nH]c2=O)OCCO4)cc1 | -1 | -8% | -17 | -2% | -7% | 2%
CS(=O)(=O)N1CCN(c2ccc([N+](=O)[O-])cc2C(F)(F)F)CC1 | 8.9* | ? | 44 | -1% | -1% | 7%
COc1ccc2c(c1)C(c1ccc3c(c1)OCO3)CC(=O)O2 (stereo unspecified) | -5 | · | i | · | -3%[89.2 µM] | ·
Cc1ccc(-n2c(Cc3ccccc3)n[nH]c2=S)c(C)c1 | -1 | 10µM* | -5 | -12% | 0% | -23%
O=C(c1ccco1)N1CCN(Cc2ccccc2Br)CC1 | 34* | -5% | 56* | 7% | ? | 1%

Bioassay records (PubChem BioAssay)
